Screening results as filed in PubChem.
SARS PLpro yeast = SARS-CoV PLP inhibition in yeast; S. cerevisiae expressing SARS-CoV PLpro, growth rescue; Potency, µM (series often up to 32.9 µM), inactives show at the highest dose activity, positive = growth rescue, usual class: activators; hit rate 0.19% among 330,000; calls by dose curve; note: 0% is about no effect; nearly all actives have a fitted effect of over 55% in size
FBPA Giardia inh = blocks Giardia fructose-bisphosphate aldolase activity; A8B2U2; Potency, µM (top dose mostly 59.6 µM), for inactives: at the top dose activity, negative = inhibition, most hits filed as inhibitors; purified Giardia FBPA; hit rate 0.71% among 290,000; AID 2451; note: % is set by controls: 0 for no effect and ±100 for the full control effect; nearly all actives have a fitted effect of over 55% in size
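Giardia FBPA (40 nM reagent) was preincubated 10 min at RT with compound (up to 57.5 uM final), then substrate plus GAPDH/TPI/NAD/arsenate coupling system with diaphorase/resazurin was added; resorufin fluorescence (525/598 nm) was read after 20 min.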
Tb PYK inh = T. brucei pyruvate kinase inhibition. AID 624173. Q57TT1. Potency, µM (top dose mostly 76.8 µM), for inactives: top-dose activity, negative = inhibition, actives largely listed as inhibitors. hit rate 0.12% among 410,000. TbPYK enzyme, Kinase-Glo Plus ATP luminescence, 45 min; note: % is set by controls: 0 for no effect and ±100 for the full control effect; nearly all actives have a fitted effect of over 50% in size
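Quantitative HTS: titrated library compounds versus trypanosomal pyruvate kinase in TEA buffer (pH 7.2) containing KCl, MgCl2, BSA and Tween-20. Reactions were initiated with ADP, 130 uM final. Kinase-Glo Plus luminescence was read after 45 min at RT.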
LmPK inh = inhibitors of Leishmania mexicana pyruvate kinase. Q27686. purified LmPK, Kinase-Glo ATP luminescence, 1 h. Potency, µM (top dose mostly 57.5 µM), without a hit: at the highest dose activity change, negative = inhibition, usual class: inhibitors. hit rate 0.37% among 290,000. AID 1721; note: % is set by controls: 0 for no effect and ±100 for the full control effect
Target sequence (Q27686 whole entry, looked up): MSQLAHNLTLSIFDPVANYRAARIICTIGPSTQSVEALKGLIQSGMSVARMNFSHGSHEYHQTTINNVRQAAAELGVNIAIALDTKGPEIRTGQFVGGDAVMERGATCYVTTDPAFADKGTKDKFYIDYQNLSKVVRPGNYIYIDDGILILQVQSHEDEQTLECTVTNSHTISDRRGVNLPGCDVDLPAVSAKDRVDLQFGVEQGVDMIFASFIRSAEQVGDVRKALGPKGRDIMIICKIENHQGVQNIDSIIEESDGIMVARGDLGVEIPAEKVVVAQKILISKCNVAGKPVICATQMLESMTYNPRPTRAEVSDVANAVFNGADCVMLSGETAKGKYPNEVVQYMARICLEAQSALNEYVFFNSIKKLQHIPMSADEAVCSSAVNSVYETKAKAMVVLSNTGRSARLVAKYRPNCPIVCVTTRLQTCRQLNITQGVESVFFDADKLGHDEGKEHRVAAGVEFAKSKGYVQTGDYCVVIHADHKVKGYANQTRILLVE
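In 50 mM imidazole pH 7.2 with 7 mM MgCl2, LmPK (0.1 nM) turned over PEP (0.5 mM) and ADP (0.1 mM) for 1 h at room temperature. Luciferase read-out of ATP.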
RE007 growth inh = less growth of the S. pombe RE007 Vpr strain. hit rate 0.21% among 360,000. S. pombe RE007 Vpr strain, BacTiter-Glo ATP luminescence, 24 h. Potency, µM (doses to about 92.2 µM), inactives show at the highest dose activity change, negative = less growth, hits mostly inhibitors; active = well fitted falling curve with a large enough effect; inconclusive = small, poorly fitted or top-dose-only effect; inactive = no such curve, though single readings can be large or run the other way; note: % is set by controls: 0 for no effect and ±100 for the full control effect; nearly all actives have a fitted effect of over 50% in size
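Fission yeast RE007 carrying one integrated HIV-1 vpr copy, seeded at OD 0.01 in PMG+AL medium with 23 nL pinned compound. Grown 24 h at 30 degrees; viability read by BacTiter-Glo luminescence after 5 min.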
An asterisk follows results filed as active; ? = inconclusive; . = no result given; [ ] = another dose, or the depositor's remark. Rows were chosen to be rich in hits. Some 1.1% of all compounds tested hit in one or more screens of this group. Unless noted, calls come from the whole dose curve; as a rule, active = well fitted curve in the direction sought with a large enough effect; inconclusive = small, poorly fitted or top-dose-only effect, or another doubt; inactive = no such curve, though single readings can be large; an effect the other way counts as inactive or inconclusive. Potency is the fitted concentration of half-maximal effect.

SMILES	SARS PLpro yeast	FBPA Giardia inh	Tb PYK inh	LmPK inh	RE007 growth inh
Cc1sc(N/N=C/C=C/c2ccccc2)nc1-c1ccccc1	13µM*	-2%	-12%	-2%	-10%
CCCCOc1ccc(N2C(=O)CC(NCCc3ccc(S(N)(=O)=O)cc3)C2=O)cc1 (stereo unspecified)	-18%	-7%	-5%	4%	63µM*
NS(=O)(=O)c1ccc(NC2=CC(=O)C(=O)c3ccccc32)cc1	.	2.5µM*	-12%	-7%	-27%
Cc1nnc(N/N=C/c2ccco2)n1N	-1%	20µM*	-2%	-2%	-9%
Nc1cc(C2CCCC2)nn1-c1ccccc1	-18%	-6%	-9%	14µM*	-21%
CNC(=S)NNC(=O)COc1cccc(C)c1C	10µM*	-8%	-30%	15%	3%
NC(Cc1ccc(O)c(O)c1)C(=O)O (stereo unspecified)	.	16µM*	.	.	.
Cc1ccc(/C=C2\C(=O)NC(=S)N(c3ccc(F)cc3)C2=O)s1	2%	0%	?	-2%	2%
Cc1cccc(C)c1NC(=O)Cn1nnc(S(=O)(=O)c2ccccc2)c1N	.	.	-8%	.	.
CC1CCCC(C)N1C(=O)COC(=O)Cc1ccc(Cl)cc1 (stereo unspecified)	1%	4%	1%	1%	6%
O=C1CC(Sc2cccs2)C(=O)N1c1ccccc1 (stereo unspecified)	-6%	3%	-5%	1%	?
COc1ccc(NC2CCN(C3CC(=O)N(c4ccc(F)c(Cl)c4)C3=O)CC2)cc1 (stereo unspecified)	-35%	-25%	-12%	3%	6.3µM*
Cc1[nH][nH]c(=O)c1C(c1ccc(Br)cc1)c1c(C)[nH][nH]c1=O	-7%	-23%	-2%	1%	1%
CCC(=O)C(Cc1ccccc1)(Cc1ccccc1)CC(C)N(C)C (stereo unspecified)	.	.	-5%[157 µM]	.	.
Cc1cccc(-n2c(-c3ccoc3C)n[nH]c2=S)c1	12%	-5%	?	?	1%
CC(C)CC(=O)NCC1(N(C)C)CCCCC1	.	.	-6%	.	.
COc1cccc(Cn2c(CNC(=O)CCc3ccccc3)nc3cccnc32)c1	.	.	1%	.	.
Cc1c(NC(=O)c2cc([N+](=O)[O-])ccc2N2CCOCC2)cccc1-c1nc2ccccc2o1	.	.	1%	.	.
COc1ccc(-c2coc3cc(O)ccc3c2=O)c(O)c1O	.	18µM*	.	.	.
CC(C)C(C(=O)O)N1C(=O)/C(=C/c2cccn2C)SC1=S (stereo unspecified)	27%	-2%	-24%	1%	-8%
CCCc1cc(-c2n[nH]c(=S)n2CC)cs1	0%	0%	8.9µM*	?	7%
COc1ccc(Nc2cc(O)c3ncccc3c2)cc1	-24%	.	.	.	.
O=C1Nc2ccccc2/C1=C/c1ccc([N+](=O)[O-])cc1	-3%	4%	-1%	-2%	10%
CC(C)OC(=O)c1ccc(OC(=O)c2cccnc2)cc1	-6%	2%	3%	3%	-9%
c1cncc(-c2ccc3ncnc(NCc4cccs4)c3c2)c1	0%	.	1%	.	.
SMILES	SARS PLpro yeast	FBPA Giardia inh	Tb PYK inh	LmPK inh	RE007 growth inh
CCOC(=O)c1[nH]c(C)c(CCC(=O)N2CCN(c3cc(Cl)ccc3C)CC2)c1C	.	.	0%	.	.
Oc1c(/C=N/c2ccccn2)sc2ccccc12	-5%	-9%	-19%	6.3µM*	-15%
CN(C)c1ccc(/C=C/C=C2/SC(=S)N(c3ccccc3)C2=O)cc1	1%	-9%	?	13µM*	-19%
Nc1cc2sc(-c3ccc(C(=O)O)cc3)nc2cc1Cl	-16%	-30%	?	16µM*	?
Cc1nn(-c2nc3ccccc3[nH]2)c(N)c1-c1ccccc1	-106%	0%	1%	-15%	28µM*
CC(=O)c1ccc(-n2c(-c3cc(-c4ccsc4)n[nH]3)n[nH]c2=S)cc1	-1%	20%	?	20µM*	1%
COC(=O)CCC(=O)OC1(C)C(=O)C2=CN(C(CO)CO)C(c3ccc(OC)cc3)=CC2=C(Br)C1=O (stereo unspecified)	-2%	0.63µM*	.	-2%[11.5 µM]	.
Cc1sc2c(c1C)c(=O)n(-c1cccc(C(F)(F)F)c1)c(=O)n2Cc1ccc(F)cc1	.	.	-2%	.	.
COc1ccc(NC(=O)c2ccc3c(c2)nnn3C2CCCC2)cc1Cl	.	.	4%	.	.
CC1CSc2nc3sc4c(c3c(=O)n21)CCCC4 (stereo unspecified)	6%	0%	-19%	-5%	22µM*
O=[N+]([O-])c1cc(/C=N\Nc2nc(-c3ccccc3)cs2)ccc1O	1%	-13%	-30%	2%	0%
Cc1ccccc1-n1c(-c2ccoc2C)n[nH]c1=S	-6%	-19%	?	28µM*	-1%
CCCCCCOC(=O)C(C#N)c1nc2ccccc2nc1N1CCCCC1 (stereo unspecified)	1%	-3%	-2%	-4%	4%
O=C(Oc1ccc(=O)n(-c2ccccc2)n1)c1ccc(Cl)cc1	-2%	0%	-19%	-6%	-25%
Cc1ccc(NC(=O)C2CC(=O)N(c3ccc(OC(C)C)cc3)C2)cc1 (stereo unspecified)	.	.	-1%	.	.
CCN1CCN(c2oc(-c3ccc(COc4ccccc4C)o3)nc2C#N)CC1	.	.	0%	.	.
CCCCC(CC(O)COCCC)c1n[nH]c(=S)n1-c1ccccc1 (stereo unspecified)	0%	-14%	11µM*	?	24%
Cc1ccn2cc(-c3cc4ccccc4oc3=O)nc2c1	-1%	-1%	-18%	14µM*	-11%
CCOC(=O)C1CCN(C2CC(=O)N(c3cccc(Cl)c3)C2=O)CC1 (stereo unspecified)	-10%	2%	-15%	1%	10µM*
CC/C=C(/C(=O)N[C@@H]1C(=O)N2C(C(=O)OCOC(=O)C(C)(C)C)=C(COC(N)=O)CS[C@H]12)c1csc(N)n1	.	.	-6%	.	.
CCNc1ccccc1CP(=O)(c1ccccc1)c1ccccc1O (stereo unspecified)	0%	1.8µM*	-24%	6%	-19%
COc1ccc(O)c(N)c1	1%	3.5µM*	.	?	.
O=c1/c(=C\c2cc([N+](=O)[O-])cc([N+](=O)[O-])c2O)sc2nc3ccccc3n12	2%	16µM*	28µM*	-4%	1%
Cc1ccc(CNC(=O)CCc2c(C)nc3c(-c4ccc(F)cc4)c(C)nn3c2C)cc1	.	.	-1%	.	.
CCOC(=O)COc1ccccc1/C=C\[N+](=O)[O-]	-108%	-10%	?	2%	32µM*
SMILES	SARS PLpro yeast	FBPA Giardia inh	Tb PYK inh	LmPK inh	RE007 growth inh
CCOc1cc(CNc2ccc(O)cc2)ccc1OCc1ccc(Cl)cc1Cl	-22%	16µM*	-21%	-1%	0%
CCOC(=O)C1=C(C)NC(=O)CC1c1cc2c(cc1[N+](=O)[O-])OCO2 (stereo unspecified)	2%	13µM*	-5%	3%[11.5 µM]	-4%
Cn1c(=O)c2c(nc(SCC(=O)Nc3ccccc3F)n2Cc2ccc(Cl)cc2)n(C)c1=O	.	.	-5%	.	.
O=C1CC(Sc2nnc(-c3ccccc3)o2)C(=O)N1c1ccccc1 (stereo unspecified)	-15%	0%	-21%	4%	16µM*
CCCNC(=O)CCCCn1c(=S)[nH]c2c([nH]c3ccc(OC)cc32)c1=O	-3%	8%	-14%	-2%	1%
CCn1c(C(=O)N2CCCC(C(=O)NCCc3ccc(C)cc3)C2)cc2sccc21 (stereo unspecified)	0%	0%	35µM*	1%	10%
O=C(Nc1ccc(F)cc1)Nc1ccc(N2CCOCC2)c2nonc12	0%	-27%	1%	-8%	-18%
